In PubChem BioAssay (NCI):
This is part of a sample that, as a whole, favours compounds with a hit. Of some 79,000 tested, about 15% had one in any assay. Activity calls are given as the source filed them. Cut-off read from the data, not from the text of the source: active = growth inhibition above about 70%; inactive = the rest.

How the values were obtained:
[1] = NCI Yeast Anticancer Drug Screen. Data for the rad52 strain (AID 147);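 note: 0% = growth of vehicle-treated control cultures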; details: S. cerevisiae rad52 mutant growth inhibition, stronger effect = higher value
Outline: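 Compounds are applied to a genetically defined yeast strain lacking normal DNA damage repair, and inhibition of growth is expressed relative to cultures given vehicle only.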

[2] = NCI Yeast Anticancer Drug Screen. Data for the wt1 strain (AID 149);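 note: 0% = growth of vehicle-treated wt1 cultures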; details: S. cerevisiae wt1 strain (SPY 50644) growth inhibition, stronger effect = higher value
Outline: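 Compounds are added to wt1 yeast cultures. Growth is then measured. Inhibition is expressed relative to vehicle-treated controls.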

[3] = NCI Yeast Anticancer Drug Screen. Data for the rad50EPP+ strain (AID 151);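 note: 0% = growth of vehicle-treated control cultures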; details: S. cerevisiae rad50 mutant strain, stronger effect = higher value
Outline: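 Compounds were applied to the rad50EPP+ yeast strain, which bears a defined DNA repair alteration, and growth inhibition was determined relative to vehicle-treated cultures.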

[4] = NCI Yeast Anticancer Drug Screen. Data for the mgt1 strain (AID 153); details: S. cerevisiae mgt1 mutant growth inhibition, stronger effect = higher value
Outline: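 Strain: mgt1 yeast, one of a set carrying defined DNA damage repair or cell cycle control alterations. Compound-treated growth compared with vehicle.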

[5] = NCI Yeast Anticancer Drug Screen. Data for the rad50 strain (AID 155);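 note: 0% = growth of vehicle-only cultures of the same strain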; details: S. cerevisiae rad50 strain growth inhibition, stronger effect = higher value
Outline: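 Inhibition values express reduced yeast growth in compound-treated cultures relative to vehicle-treated controls.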

[6] = NCI Yeast Anticancer Drug Screen. Data for the mec2-1 strain (AID 157); details: S. cerevisiae mec2-1 strain, stronger effect = higher value
Outline: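 Strain: mec2-1 (DNA repair/cell cycle alteration). Compound exposure, then growth measured; inhibition expressed relative to vehicle.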

[7] = NCI Yeast Anticancer Drug Screen. Data for the rad14 strain (AID 159);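 note: 0% = growth of vehicle-treated control cultures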; details: S. cerevisiae rad14 strain growth inhibition, stronger effect = higher value
Outline: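 A mutant yeast strain defective in DNA damage repair is treated with compound; inhibition of its growth is scored against untreated, vehicle-exposed cultures.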

[8] = NCI Yeast Anticancer Drug Screen. Data for the sgs1 mgt1 strain (AID 161);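 note: 0% = growth of cultures given vehicle only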; details: S. cerevisiae sgs1 mgt1 strain, stronger effect = higher value
Outline: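 Test agents were incubated with a DNA-repair-mutant yeast strain. Growth was then read and compared against vehicle-treated controls.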

[9] = NCI Yeast Anticancer Drug Screen. Data for the CLN2oe strain (AID 163);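 note: 0% = growth of vehicle-only control cultures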; details: S. cerevisiae CLN2oe strain, stronger effect = higher value
Outline: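 Growth of a genetically modified yeast strain is measured after compound exposure and compared with cultures given vehicle alone.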

[10] = NCI Yeast Anticancer Drug Screen. Data for the bub3 strain (AID 167); details: S. cerevisiae bub3 mutant strain, stronger effect = higher value
Outline: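 Steps: expose the mutant yeast strain to compound; grow alongside vehicle-treated cultures; measure growth; express inhibition against the vehicle cultures.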

[11] = NCI Yeast Anticancer Drug Screen. Data for the wt2 strain (AID 169);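 note: 0% = growth of vehicle-treated yeast cultures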; details: S. cerevisiae wt2 strain growth inhibition, stronger effect = higher value
Outline: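 This strain belongs to a panel of yeast strains with defined genetic alterations in DNA damage repair or cell cycle control. Compounds are applied, and growth inhibition is measured against vehicle-treated cultures.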

[12] = NCI Yeast Anticancer Drug Screen. Data for the mlh1 strain (AID 171);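 note: 0% = growth of vehicle-treated control cultures of the same strain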; details: S. cerevisiae mlh1 strain growth inhibition, stronger effect = higher value
Outline: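 Growth of the mutant yeast strain after compound exposure, expressed as inhibition relative to vehicle-only controls.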

[13] = NCI Yeast Anticancer Drug Screen. Data for the sgs1 strain (AID 173);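 note: 0% = growth of vehicle-only control cultures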; details: S. cerevisiae sgs1 mutant, stronger effect = higher value
Outline: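 Growth of a yeast strain bearing a defined genetic alteration is measured after compound treatment. Inhibition is expressed relative to vehicle-only controls.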

[14] = NCI Yeast Anticancer Drug Screen. Data for the mlh1 rad18 strain (AID 175); details: S. cerevisiae mlh1 rad18 strain growth inhibition, stronger effect = higher value
Outline: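 Read-out is yeast growth inhibition, calculated against vehicle-only controls. The compound was applied to a strain engineered with DNA damage repair alterations.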

[15] = NCI Yeast Anticancer Drug Screen. Data for the rad18 strain (AID 177); details: S. cerevisiae rad18 mutant growth inhibition, stronger effect = higher value
Outline: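 Growth of the mutant yeast strain after compound exposure, normalised to vehicle-only cultures.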

[16] = at 5.0 µM (retest, dose inferred, filed as 0.5)
[17] = at 50.0 µM (retest, dose inferred, filed as 5.0)

Measured: growth inhibition

CCOC(=O)c1ccc(NC(=O)O/N=C(/Cl)C(C)C)cc1
inactive: [1]; at 1.2 µM -2% | [1]; at 3.7 µM 3% | [1]; at 11.0 µM 14% | [1]; at 33.0 µM 58% | [2]; at 1.2 µM -1% | [2]; at 3.7 µM -6% | [2]; at 11.0 µM -11% | [2]; at 33.0 µM -14% | [3]; at 1.2 µM 1% | [3]; at 3.7 µM 8% | [3]; at 11.0 µM 22% | [3]; at 33.0 µM 44% | [4]; at 1.2 µM -3% | [4]; at 3.7 µM -7% | [4]; at 11.0 µM -5% | [5]; at 1.2 µM -1% | [5]; at 3.7 µM 4% | [5]; [16] 5% | [5]; at 11.0 µM 7% | [5]; at 33.0 µM 48% | [5]; at 50.0 µM 55.4% | [6]; at 1.2 µM 1% | [6]; at 3.7 µM 1% | [6]; [16] -19% | [6]; at 11.0 µM 3% | [6]; at 33.0 µM 45% | [7]; at 1.2 µM -4% | [7]; at 3.7 µM -5% | [7]; at 11.0 µM -2% | [7]; at 33.0 µM 2% | [8]; [16] -12% | [9]; at 1.2 µM -2% | [9]; at 3.7 µM 2% | [9]; at 11.0 µM -5% | [9]; at 33.0 µM -22% | [10]; at 1.2 µM 9% | [10]; at 3.7 µM 18% | [10]; [16] -7% | [10]; at 11.0 µM 28% | [10]; at 33.0 µM 55% | [11]; at 1.2 µM -4% | [11]; at 3.7 µM -8% | [11]; at 11.0 µM 10% | [12]; at 1.2 µM -6% | [12]; at 3.7 µM -4% | [12]; at 11.0 µM -4% | [13]; at 1.2 µM -3% | [13]; at 3.7 µM -4% | [13]; at 11.0 µM 28% | [14]; [16] -7% | [14]; at 50.0 µM 69.1% | [15]; at 1.2 µM -5% | [15]; at 3.7 µM -5% | [15]; at 11.0 µM -1% | [15]; at 33.0 µM 12%
active: [1]; at 100.0 µM 98% | [2]; at 100.0 µM 97% | [3]; at 100.0 µM 87% | [4]; at 33.0 µM 73% | [4]; at 100.0 µM 99% | [5]; [17] 92% | [5]; at 100.0 µM 98% | [6]; [17] 95% | [6]; at 50.0 µM 85.5% | [6]; at 100.0 µM 99% | [7]; at 100.0 µM 99% | [8]; [17] 98% | [8]; at 50.0 µM 81.8% | [9]; at 100.0 µM 97% | [10]; [17] 97% | [10]; at 50.0 µM 76.6% | [10]; at 100.0 µM 98% | [11]; at 33.0 µM 91% | [11]; at 100.0 µM 99% | [12]; at 33.0 µM 84% | [12]; at 100.0 µM 99% | [13]; at 33.0 µM 93% | [13]; at 100.0 µM 99% | [14]; [17] 95% | [15]; at 100.0 µM 98%
